Drawing on PubChem BioAssay (Tox21), this text covers Potency, outcome and PLD induction for 5 molecules.

The structures appear in SMILES notation. Where “and” joins values, the source holds several entries; their conditions need not be identical. Equal values may be shown once. Values without a mark were called inactive. Results filed as inconclusive are left out. Calls of active or inactive are those of the source. Unless noted, calls follow the shape of the dose curve; as a rule, active = well fitted curve in the direction sought with a large enough effect in the repeat runs; inconclusive = weak or mixed curves; inactive = no such curve, though single readings can be large; an effect the other way counts as inactive or inconclusive.

Assay [1] is described as follows: A CellTox Green Cytotoxicity Assay to monitor cytotoxicity in HepG2 cells - 0 hour (AID 1224882). Also: nearly all actives have a fitted effect of over 35% in size. In a few lines:
(§1)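 HepG2 cells, 600/well, preincubated 5 h with CellTox Green dye, then exposed to Tox21 compounds in DMSO at 37 C for up to 40 h. Dead-cell DNA fluorescence read at the indicated time point.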

Assay [2] in a line: A CellTox Green Cytotoxicity Assay to monitor cytotoxicity in HepG2 cells - 32 hour (AID 1224883). Also: nearly all actives have a fitted effect of over 50% in size. The essentials: as §1
Assay [3] in a line: A CellTox Green Cytotoxicity Assay to monitor cytotoxicity in HEK293 cells - 8 hour (AID 1224884). Also: nearly all actives have a fitted effect of over 35% in size. The essentials:
(§2)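 HEK293 cells, 600/well, were preincubated 5 hours and then exposed to compounds at 37 C for up to 40 hours. A cell-impermeant cyanine dye staining dead-cell DNA was read by fluorescence at 0, 8, 16, 24, 32 and 40 h time points.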

Assay [4] is described as follows: qHTS RealTime-Glo MT Cell Viability Assay in HepG2 cells - 16 hour (AID 1224885). Also: nearly all actives have a fitted effect of over 50% in size. The essentials: (§3)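 qHTS, HepG2, 600 cells/well, RealTime-Glo (NanoLuc + prosubstrate) added with cells; 5 h preincubation; DMSO compound addition; 37 C; luminescence at 0/8/16/24/32/40 h.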
Assay [5] can be described thus: qHTS RealTime-Glo MT Cell Viability Assay in HEK293 cells - 24 hour (AID 1224886). Also: nearly all actives have a fitted effect of over 50% in size. Also: potency is read from the fitted curve at half-maximal effect. The essentials: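 Assay medium contained NanoLuc luciferase plus cell-permeant prosubstrate, added with HEK293 cells at 600 cells/well. After 5 h at 37 C/5% CO2 compounds were added; plates stayed at 37 C for 40 h with serial luminescence reads.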
Assay [6] in a line: qHTS RealTime-Glo MT Cell Viability Assay in HEK293 cells - 8 hour (AID 1224887). Also: top concentration of the series differs between compounds; nearly all actives have a fitted effect of over 50% in size. In a few lines:
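600 cells/well were plated with the nonlytic NanoLuc/prosubstrate reagent, pre-incubated 5 h, then given 23 nL of compound in DMSO. Incubation at 37 C for 40 h, with luminescence from viable-cell-reduced substrate read repeatedly from 0 h.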

A short description of assay [7]: A CellTox Green Cytotoxicity Assay to monitor cytotoxicity in HEK293 cells - 16 hour (AID 1224888). Also: nearly all actives have a fitted effect of over 35% in size. In a few lines:
as §2

Assay [8] is described as follows: qHTS RealTime-Glo MT Cell Viability Assay in HepG2 cells - 0 hour (AID 1224889). Also: nearly all actives have a fitted effect of over 50% in size. In a few lines:
as §3

Assay [9] can be described thus: A CellTox Green Cytotoxicity Assay to monitor cytotoxicity in HepG2 cells - 8 hour (AID 1224890). Also: nearly all actives have a fitted effect of over 45% in size. In a few lines: as §1
Assay [10] in a line: qHTS assay to identify small molecule antagonists of the estrogen receptor alpha (ER-alpha) signaling pathway using the BG1 cell line in the presence of 0.1 nM 17-beta-estradiol - cell viability counter screen (AID 1259241). Also: nearly all actives have a fitted effect of over 40% in size. The essentials: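 VM7Luc4E2 cells (endogenous ER-alpha, 4×ERE-luciferase), hormone-starved 5 days in charcoal-stripped FBS, were treated with compounds plus 0.1 nM 17beta-estradiol for 22 hr at 37C; viability read in same wells as CellTiter-Fluor live-cell protease fluorescence.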

The nature of assay [11]: qHTS assay to identify small molecule antagonists of the androgen receptor (AR) signaling pathway using the MDA cell line in the presence of 0.5 nM R1881 - cell viability counter screen (AID 1259242). Also: nearly all actives have a fitted effect of over 45% in size. In a few lines:
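MDA-kb2 cells (MMTV-luciferase, AR/GR responsive) were treated with compounds plus 0.5 nM R1881 (final) for 16 hr at 37C, 0% CO2. Viability was then read in the same wells as live-cell protease fluorescence (CellTiter-Fluor, 30 min).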

For assay [12], the target named is Androgen receptor (Homo sapiens) (UniProt P10275). The assay can be described thus: qHTS assay to identify small molecule antagonists of the androgen receptor (AR) signaling pathway using the MDA cell line in the presence of 0.5 nM R1881 (AID 1259243). Also: nearly all actives have a fitted effect of over 50% in size. The essentials:
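MDA-kb2 cells (MMTV-luciferase, responsive to AR and GR) at 3,000/well, rested 5 h at 37C, 0% CO2, then given compounds plus 0.5 nM R1881 (final) for 16 hr. Luciferase read with ONE-Glo after 30 min at room temperature.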

Assay [13] is described as follows: qHTS assay to identify small molecule phospholipidosis (PLD) inducers (AID 1259344; active = well fitted curve in the direction sought with a large enough effect; an effect the other way counts as inactive or inconclusive). In a few lines: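 Quantitative HTS in HepG2: compound plus LipidTOX Red dye for 24 h, paraformaldehyde fixation with Hoechst 33342, widefield high-content imaging; amiodarone as positive and DMSO as negative control.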
Assay [14] can be described thus: qHTS assay to identify small molecule HDAC inhibitors (AID 1259364). Also: nearly all actives have a fitted effect of over 45% in size. Also: potency is read from the fitted curve at half-maximal effect. The essentials: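 Wild-type HCT-116 cells, plated overnight at 37 C, exposed to compounds 2 hr at 37 C; luminogenic HDAC-Glo substrate then added 30 min at room temperature. Luminescence reports relative endogenous class I/II HDAC activity.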
A short description of assay [15]: qHTS assay to identify small molecule HDAC inhibitors - cell viability counter screen (AID 1259365). The essentials: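 Wild-type HCT-116 cells were seeded at 1,500 per well, incubated overnight at 37 C, then exposed to compounds in DMSO for 2hr. Viability was read by CellTiter-Glo luminescence after 30min at room temperature.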
Assay [16] in a line: qHTS assay to identify small molecule agonists of the sonic hedgehog signaling (Shh) pathway - cell viability counter screen (AID 1259366). Also: nearly all actives have a fitted effect of over 50% in size. In a few lines:
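NIH/3T3-derived 3T3 Gli1-Luc cells (stable Gli1-responsive firefly luciferase reporter) were seeded, rested 4 hr at 37 C/5% CO2, then exposed to compounds in DMSO for 24 hr; viability was read by CellTiter-Fluor fluorescence in the same wells.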

Assay [17] in a line: qHTS assay to identify small molecule antagonists of the sonic hedgehog signaling (Shh) pathway - cell viability counter screen (AID 1259367). Also: nearly all actives have a fitted effect of over 55% in size. In a few lines:
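Seed 3T3 Gli1-Luc cells at 2,000 per well; incubate 4 hr; add compound in DMSO, then conditioned medium; incubate at 37C with 5% CO2; add CellTiter-Fluor after 23 hr; read fluorescence 1 hr later.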

Assay [18] is described as follows: qHTS assay to identify small molecule agonists of the sonic hedgehog signaling (Shh) pathway (AID 1259368; calls by dose curve; also: series mostly up to about 92 µM; nearly all actives have a fitted effect of over 15% in size). In a few lines:
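NIH/3T3-derived 3T3Gli1-Luc cells with stably integrated Gli1-driven firefly luciferase, 2,000 cells/well, compounds added after 4 hr. Incubated 24 hr at 37C, 5% CO2; luminescence read after 30 min with luciferase reagent at room temperature.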

Assay [19] is described as follows: qHTS assay to identify small molecule antagonists of the sonic hedgehog signaling (Shh) pathway (AID 1259369; calls by dose curve; also: nearly all actives have a fitted effect of over 45% in size). The essentials: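 NIH/3T3-derived Gli1-Luc reporter cells plated 4 h, dosed with compound, then stimulated with conditioned medium for 24 h at 37 C. Firefly luciferase luminescence read after 30 min with detection reagent at room temperature.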
Assay [20] addresses Estrogen receptor (Homo sapiens) (UniProt P03372). The assay can be described thus: qHTS assay to identify small molecule antagonists of the estrogen receptor alpha (ER-alpha) signaling pathway using the BG1 cell line in the presence of 0.1 nM 17-beta-estradiol (AID 1259244). Also: nearly all actives have a fitted effect of over 50% in size. The essentials: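 VM7Luc4E2 cells (endogenous full-length ER-alpha, 4×ERE-luciferase), kept 5 days in phenol red-free, charcoal-stripped FBS medium; 4,000 cells/well. Compounds added with 0.1 nM (final) 17beta-estradiol, 22 hr at 37C; luminescence read with ONE-Glo after 30 min.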
% is scaled to controls: 0 for no effect and ±100 for the full control effect.

Chain of Estrogen receptor (Homo sapiens) (P03372 whole entry, looked up): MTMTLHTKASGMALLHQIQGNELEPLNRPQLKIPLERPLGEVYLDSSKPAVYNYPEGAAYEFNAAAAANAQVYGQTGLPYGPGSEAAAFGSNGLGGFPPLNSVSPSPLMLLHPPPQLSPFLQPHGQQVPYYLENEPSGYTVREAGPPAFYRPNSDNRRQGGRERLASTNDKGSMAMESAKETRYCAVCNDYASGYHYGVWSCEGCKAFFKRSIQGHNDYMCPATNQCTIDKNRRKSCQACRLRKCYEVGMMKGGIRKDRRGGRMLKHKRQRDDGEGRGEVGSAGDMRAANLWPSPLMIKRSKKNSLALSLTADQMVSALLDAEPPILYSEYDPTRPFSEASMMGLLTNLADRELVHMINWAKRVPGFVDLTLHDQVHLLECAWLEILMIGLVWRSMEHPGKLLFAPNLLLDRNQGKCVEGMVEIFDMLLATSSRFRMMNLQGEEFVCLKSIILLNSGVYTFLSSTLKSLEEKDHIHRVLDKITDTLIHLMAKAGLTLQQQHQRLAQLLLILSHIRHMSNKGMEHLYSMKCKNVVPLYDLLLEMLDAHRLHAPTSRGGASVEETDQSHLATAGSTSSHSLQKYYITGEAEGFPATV
Chain of Androgen receptor (Homo sapiens) (P10275 whole entry, looked up): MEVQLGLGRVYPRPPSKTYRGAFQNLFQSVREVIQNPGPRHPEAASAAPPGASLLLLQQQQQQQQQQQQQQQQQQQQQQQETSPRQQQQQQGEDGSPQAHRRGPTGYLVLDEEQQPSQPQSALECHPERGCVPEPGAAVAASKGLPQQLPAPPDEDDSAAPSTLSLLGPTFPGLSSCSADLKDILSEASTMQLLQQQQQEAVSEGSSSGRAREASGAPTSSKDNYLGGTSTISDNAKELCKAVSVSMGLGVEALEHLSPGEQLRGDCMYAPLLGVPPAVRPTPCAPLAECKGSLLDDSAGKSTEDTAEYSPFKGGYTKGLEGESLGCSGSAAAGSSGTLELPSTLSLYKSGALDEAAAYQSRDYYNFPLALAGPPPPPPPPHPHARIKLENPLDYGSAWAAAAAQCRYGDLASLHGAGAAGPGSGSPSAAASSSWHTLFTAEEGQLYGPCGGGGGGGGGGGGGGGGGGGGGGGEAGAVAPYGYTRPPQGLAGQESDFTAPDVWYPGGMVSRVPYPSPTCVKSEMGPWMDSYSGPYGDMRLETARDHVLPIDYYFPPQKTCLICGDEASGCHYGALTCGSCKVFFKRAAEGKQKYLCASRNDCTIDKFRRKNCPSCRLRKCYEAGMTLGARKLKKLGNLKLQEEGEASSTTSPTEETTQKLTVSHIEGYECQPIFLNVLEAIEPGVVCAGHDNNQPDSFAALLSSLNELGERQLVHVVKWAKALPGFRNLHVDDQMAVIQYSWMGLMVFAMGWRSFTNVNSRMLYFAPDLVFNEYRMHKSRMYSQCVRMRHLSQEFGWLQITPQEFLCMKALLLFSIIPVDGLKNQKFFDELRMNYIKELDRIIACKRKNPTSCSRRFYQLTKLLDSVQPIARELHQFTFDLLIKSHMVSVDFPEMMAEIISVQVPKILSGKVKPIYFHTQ

Turning to `CCCCOC(=O)c1ccc(O)cc1`, the Potency entry in [1], in assay [2], in assay [3], in assay [4], in assay [6] and in assay [7] was “inactive” each time. Further, the Potency result in [8], in assay [9], in assay [10], in [11], in assay [12] and in assay [13] was “inactive” throughout. Also, the Potency result in assay [15], in [16], in assay [17] and in assay [19] was “inactive” in each case. For the same molecule, the Potency in assay [5] was 22.1 µM (active) and 19.5 µM (active); in assay [14], 27.6 µM (active) and 30.6 µM (active). For the same molecule, the outcome in assay [18] was inactive.
`CCCc1cc(=O)[nH]c(=S)[nH]1`: the Potency result in [1], in assay [2], in assay [3], in assay [4], in assay [5] and in [6] was “inactive” each time. Further, the Potency entry in assay [7], in assay [8], in assay [9], in assay [10], in [11] and in assay [20] was “inactive” throughout. Also, the Potency result in [13], in assay [14], in [15], in assay [16], in assay [17] and in [19] was “inactive” in each case. The molecule was classed as inactive in [18].
On to `COc1ccc2c(c1)c(CC(=O)O)c(C)n2C(=O)c1ccc(Cl)cc1`, for which the Potency result in [1], in [2], in assay [3], in [4], in assay [5] and in assay [6] was “inactive” each time. The Potency entry in [7], in assay [8], in assay [9], in [10], in assay [11] and in [12] was “inactive” in each case. For the same molecule, the Potency entry in assay [20], in assay [14], in assay [15], in assay [16], in [17] and in assay [19] was “inactive” in each case. Moreover, the PLD induction in assay [13] was 14.5% [at 7.66 µM]. Further, the call in [18] was inactive.
With `Cc1cn([C@H]2C=C[C@@H](CO)O2)c(=O)[nH]c1=O`, the Potency entry in [1], in [2], in assay [3], in assay [4], in assay [5] and in assay [6] was “inactive” throughout. Also, the Potency result in assay [7], in assay [8], in assay [9], in [10], in assay [11] and in assay [13] was “inactive” throughout. Also, the Potency result in assay [14], in [15], in assay [16], in [17] and in assay [19] was “inactive” in each case. Further, the molecule was classed as inactive in [18].
With `NS(=O)(=O)c1cc2c(cc1Cl)NCNS2(=O)=O`, the Potency result in assay [1], in [2], in assay [3], in assay [4], in [5] and in assay [6] was “inactive” each time. The Potency entry in assay [7], in [8], in assay [9], in [10], in assay [11] and in [20] was “inactive” throughout. The Potency result in assay [13], in assay [14], in [15], in assay [16], in assay [17] and in [19] was “inactive” in each case. In addition, the molecule was classed as inactive in assay [18].
